Measured values reported in PubChem BioAssay AID1159580 (chemical genetic matrix, 2015).
Where “and” joins values, the source holds several entries; their conditions need not be identical. Identical values can stand only once. Out of some 5,500 compounds screened, about 2,000 (36%) were called active. Roughly 18% stayed inconclusive and do not appear here. Cut-off read from the data, not from the text of the source: active = normalized growth mostly below about 0.91 (no sharp cut-off); inconclusive = no clear call, values can overlap the other calls; inactive = mostly above about 0.92. This is one part of the list.

Experiment: chemical genetic growth profiling, strain panel (AID 1159580);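 note: tested at 20 µM; growth read once vehicle control cultures reached saturation at 30 °C; 1 = growth at the plate median or of vehicle wells; lower values mean less growth of the strain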
Conditions: S. cerevisiae deletion strains, growth OD

Measured: normalized growth

C[C@H](COc1ccccc1)N[C@H](C)[C@H](O)c1ccc(O)cc1
inactive: locus YAL021C, strain ccr4, hits give low values 0.964 | locus YAL026C, strain drs2, hits give low values 0.974 | locus YAL030W, strain snc1, hits give low values 0.999 | locus YBL061C, strain skt5, hits give low values 1.01 | locus YBR009C, strain hhf1, hits give low values 1 | locus YBR021W, strain FUR4, hits give low values 0.986 | locus YBR023C, strain chs3, hits give low values 0.981 | locus YBR171W, strain sec66, hits give low values 0.997 | locus YBR229C, strain ROT2, hits give low values 0.995 | locus YBR231C, strain swc5, hits give low values 0.988 | locus YBR279W, strain paf1, hits give low values 0.982 | locus YCL011C, strain gbp2, hits give low values 1 | locus YCL016C, strain dcc1, hits give low values 0.979 | locus YCL029C, strain bik1, hits give low values 0.996 | locus YCL061C, strain MRC1, hits give low values 0.986 | locus YCL069W, strain vba3, hits give low values 0.997 | locus YCR088W, strain abp1, hits give low values 0.998 | locus YDL005C, strain med2, hits give low values 0.999 | locus YDL035C, strain GPR1, hits give low values 1.03 | locus YDL040C, strain nat1, hits give low values 0.994 | locus YDL074C, strain BRE1, hits give low values 1.03 | locus YDL101C, strain DUN1, hits give low values 1 | locus YDL185W, strain tfp1, hits give low values 0.992 | locus YDL192W, strain arf1, hits give low values 0.998 | locus YDR001C, strain nth1, hits give low values 0.992 | locus YDR069C, strain doa4, hits give low values 0.998 | locus YDR101C, strain arx1, hits give low values 1.01 | locus YDR137W, strain rgp1, hits give low values 0.963 | locus YDR150W, strain NUM1, hits give low values 1 | locus YDR159W, strain sac3, hits give low values 0.99 | locus YDR162C, strain NBP2, hits give low values 1 | locus YDR195W, strain ref2 0.993 | locus YDR297W, strain sur2, hits give low values 0.99 | locus YDR318W, strain mcm21, hits give low values 0.994 | locus YDR334W, strain swr1, hits give low values 0.996 | locus YDR335W, strain msn5, hits give low values 1 | locus YDR388W, hits give low values 0.997 | locus YDR392W, strain spt3, hits give low values 0.952 | locus YDR502C, strain sam2, hits give low values 1.01 | locus YEL003W, strain gim4, hits give low values 1 | locus YEL037C, strain rad23, hits give low values 0.997 | locus YEL061C, strain CIN8 (second series), hits give low values 0.996 | locus YEL061C, strain CIN8, hits give low values 1 | locus YER015W, strain faa2, hits give low values 1 | locus YER016W, strain bim1, hits give low values 1.01 | locus YER110C, hits give low values 0.975 | locus YER111C, strain swi4, hits give low values 0.988 | locus YER155C, strain BEM2 (second series), hits give low values 0.983 | locus YER155C, strain BEM2, hits give low values 0.986 | locus YER167W, strain BCK2, hits give low values 0.985 | locus YFR010W, strain ubp6, hits give low values 0.996 | locus YGL078C, strain dbp3, hits give low values 0.98 | locus YGL086W, strain mad1, hits give low values 1.01 | locus YGL167C, strain pmr1, hits give low values 1 | locus YGL173C, strain kem1, hits give low values 1 | locus YGL227W, strain vid30, hits give low values 0.986 | locus YGL240W, strain doc1, hits give low values 0.988 | locus YGL248W, strain PDE1, hits give low values 0.993 | locus YGL253W, strain hxk2, hits give low values 1.01 | locus YGR078C, strain PAC10, hits give low values 1.01 | locus YGR135W, strain pre9, hits give low values 0.942 | locus YGR252W, strain gcn5, hits give low values 0.988 | locus YHR013C, strain ard1, hits give low values 0.969 | locus YHR027C, strain rpn1, hits give low values 0.997 | locus YHR030C, strain SLT2, hits give low values 0.993 and 1 | locus YHR079C, strain IRE1 (second series), hits give low values 0.991 | locus YHR079C, strain IRE1, hits give low values 0.985 | locus YHR094C, strain hxt1, hits give low values 0.974 | locus YHR129C, strain ARP1, hits give low values 0.992 | locus YHR142W, strain chs7, hits give low values 1 | locus YHR200W, strain rpn10, hits give low values 0.992 | locus YIL066C, strain RNR3, hits give low values 0.987 | locus YIL073C, strain SPO22, hits give low values 0.977 | locus YIL125W, strain kgd1, hits give low values 1 | locus YIR030C, strain dcg1, hits give low values 0.993 | locus YJL092W, strain hpr5, hits give low values 0.992 | locus YJL095W, strain BCK1 (second series), hits give low values 0.998 | locus YJL095W, strain BCK1, hits give low values 0.965 and 1 | locus YJL115W, strain asf1, hits give low values 0.996 | locus YJL129C, strain trk1, hits give low values 0.993 | locus YJL134W, strain LCB3, hits give low values 0.991 | locus YJL154C, strain vps35, hits give low values 0.998 | locus YJL164C, strain tpk1, hits give low values 0.996 | locus YJL166W, strain qcr8, hits give low values 0.989 | locus YJL168C, strain set2, hits give low values 0.99 | locus YJL187C, strain SWE1 (second series), hits give low values 0.985 | locus YJL187C, strain SWE1, hits give low values 1.01
